Assay results from PubChem BioAssay (NCATS).
Results filed as inconclusive are left out. The source made the active and inactive calls. Calls follow the shape of the dose curve; as a rule, active = well fitted curve in the direction sought with a large enough effect; inconclusive = small, poorly fitted or top-dose-only effect, or another doubt; inactive = no such curve, though single readings can be large; an effect the other way counts as inactive or inconclusive.

Assays:
[1] = qHTS to identify inhibitors of the type 1 interferon - major histocompatibility complex class I in skeletal muscle: primary screen against the NCATS LOPAC collection (AID 1347405);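 also: lytic HiBiT luminescence reporting HLA-B protein level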
In short: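 Immortalized human C25cl48 myoblasts with HiBiT knocked into endogenous HLA-B*08:01 were stimulated with 4.0 ng/ml IFN-beta and given compounds in a 7-point, 1:4.3 titration from 46 uM final; after 24 hrs, lytic HiBiT luminescence was read.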

[2] = qHTS for inhibitors of adenylyl cyclases using a fission yeast platform: a pilot screen against the NCATS LOPAC library (AID 1347410)
In short: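 Read-out: fbp1-GFP fluorescence by laser scanning cytometry (488 nm laser), a gain of signal when AC/cAMP-PKA signalling is inhibited. Strain CHP2027 expressing AC9, GNAS and PDE4D2; compounds at up to 57 µM; 18 h, 30C.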

[3] = Validation qHTS assay for inhibitors of Activation Induced Cytidine Deaminase (AID): UDG Counterscreen signal (AID 1347427)
In short: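 Counterscreen read of UDG activity (2 U/mL, 4/3x) in the FRET deamination format with AID (1 uM, 4/3x), DJC20/DJC23 substrates (250 nM, 4x), 4 h at room temperature. NaOH stop, fluorescence at 560 ex/665 em.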

[4] = target: Single-stranded DNA cytosine deaminase (Homo sapiens) (UniProt Q9GZX7); assay: Validation qHTS assay for inhibitors of Activation Induced Cytidine Deaminase (AID): AID signal (AID 1347429)
Chain of Single-stranded DNA cytosine deaminase (Homo sapiens) (Q9GZX7 whole entry, looked up): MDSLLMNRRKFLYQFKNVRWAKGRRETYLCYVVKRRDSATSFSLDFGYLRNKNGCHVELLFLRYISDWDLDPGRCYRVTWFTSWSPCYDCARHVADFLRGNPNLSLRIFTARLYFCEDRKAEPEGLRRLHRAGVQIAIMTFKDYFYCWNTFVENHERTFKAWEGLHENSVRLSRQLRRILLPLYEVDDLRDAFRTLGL
In short: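 AID and UDG were combined and compounds added at final up to 114 uM, then DJC20/DJC23 FRET substrate was added for 4 hr at room temperature. NaOH was then added for 30 min before fluorescence was read at 540/590 nm.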

Measured: Potency

CC(=O)C(C)=O
inactive: all assays above

COC1(C2=NCCN2)COc2ccccc2O1 (configuration not stated)
inactive: all assays above

CC(N)(Cc1ccc(O)c(O)c1)C(=O)O (configuration not stated)
inactive: all assays above
